Inconclusive results are not listed. Entries that show only a call come without a potency. Calls of active or inactive are those of the source. Calls follow the shape of the dose curve; as a rule, active = well fitted curve in the direction sought with a large enough effect; inconclusive = small, poorly fitted or top-dose-only effect, or another doubt; inactive = no such curve, though single readings can be large; an effect the other way counts as inactive or inconclusive.
Tests used:
[1] = Quantitative High-Throughput drug screen in 47 multiple myeloma cell lines against the NCATS MIPE library collection: PE2_PLB cell viability assay (AID 1919869); also: nearly all actives have a fitted effect of over 35% in size; also: potency is read from the fitted curve at half-maximal effect
In short: (§1)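 ATP-based CellTiter-Glo luminescence after 48 h drug exposure (37 °C, 5% CO2) of 500 myeloma cells per well. DMSO-only wells set 100% viability, media-only wells 0%; MIPE 4.0 library added by pin tool.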

[2] = Quantitative High-Throughput drug screen in 47 multiple myeloma cell lines against the NCATS MIPE library collection: PCM6_Riken cell viability assay (AID 1919870); also: nearly all actives have a fitted effect of over 30% in size; also: potency is read from the fitted curve at half-maximal effect
In short: as §1

[3] = Quantitative High-Throughput drug screen in 47 multiple myeloma cell lines against the NCATS MIPE library collection: RPMI8226_ATCC cell viability assay (AID 1919871); also: nearly all actives have a fitted effect of over 30% in size; also: potency is read from the fitted curve at half-maximal effect
In short: as §1

[4] = Quantitative High-Throughput drug screen in 47 multiple myeloma cell lines against the NCATS MIPE library collection: KMS28BM_JCRB cell viability assay (AID 1919874); also: nearly all actives have a fitted effect of over 35% in size; also: potency is read from the fitted curve at half-maximal effect
In short: as §1

[5] = Quantitative High-Throughput drug screen in 47 multiple myeloma cell lines against the NCATS MIPE library collection: OPM2_DSMZ cell viability assay (AID 1919872); also: nearly all actives have a fitted effect of over 30% in size; also: potency is read from the fitted curve at half-maximal effect
In short: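 CellTiter-Glo ATP luminescence gave viability after 48 h compound treatment at 37C of 500 multiple myeloma cells per well. Normalisation used DMSO-only wells as 100% and media-only wells as 0% viability; primary qHTS of approved and investigational drugs.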

[6] = Quantitative High-Throughput drug screen in 47 multiple myeloma cell lines against the NCATS MIPE library collection: KMS11_JCRBsus cell viability assay (AID 1919873); also: nearly all actives have a fitted effect of over 50% in size; also: potency is read from the fitted curve at half-maximal effect
In short: as §1

[7] = biological target: Cytochrome P450 3A4 (Homo sapiens) (UniProt P08684); experiment: qHTS for inhibitors of CYP3A4 against the NCATS DSHEA and TCM libraries (AID 1919971);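 also: inhibition lowers luminescence from luciferin made by CYP3A4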
In short: (§2)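 Concentration-response screening with isoform-matched pro-luciferin substrates. The CYP reaction was initiated by NADPH regenerating solution and ran 30-45 min in darkness at room temperature.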

[8] = biological target: Cytochrome P450 2D6 (Homo sapiens) (UniProt P10635); experiment: qHTS for inhibitors of CYP2D6 against the NCATS DSHEA and TCM libraries (AID 1919972)
In short: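 CYP2D6 enzyme with pro-luciferin substrate in manufacturer buffer (typically 100 mM KPO4), preincubated 15 min RT with substances (most at 19.5 nM upward); NADPH regeneration system (1x) started 30–45 min RT reaction; P450-Glo luminescence read after 30 min; quinidine as intraplate control.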

[9] = biological target: Cytochrome P450 2C9 (Homo sapiens) (UniProt P11712); experiment: qHTS for inhibitors of CYP2C9 against the NCATS DSHEA and TCM libraries (AID 1919973);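 also: luminogenic pro-luciferin CYP2C9 substrate turned into luciferin with NADPH regeneration; series mostly up to about 34 µM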
In short: as §2

[10] = biological target: Cytochrome P450 2C19 (Homo sapiens) (UniProt P33261); experiment: qHTS for inhibitors of CYP2C19 against the NCATS DSHEA and TCM libraries (AID 1919974);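 also: luminescence from luciferin released by CYP2C19 oxidation of a pro-luciferin substrate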
In short: as §2

Sequence of Cytochrome P450 2D6 (Homo sapiens) (P10635 whole entry, looked up): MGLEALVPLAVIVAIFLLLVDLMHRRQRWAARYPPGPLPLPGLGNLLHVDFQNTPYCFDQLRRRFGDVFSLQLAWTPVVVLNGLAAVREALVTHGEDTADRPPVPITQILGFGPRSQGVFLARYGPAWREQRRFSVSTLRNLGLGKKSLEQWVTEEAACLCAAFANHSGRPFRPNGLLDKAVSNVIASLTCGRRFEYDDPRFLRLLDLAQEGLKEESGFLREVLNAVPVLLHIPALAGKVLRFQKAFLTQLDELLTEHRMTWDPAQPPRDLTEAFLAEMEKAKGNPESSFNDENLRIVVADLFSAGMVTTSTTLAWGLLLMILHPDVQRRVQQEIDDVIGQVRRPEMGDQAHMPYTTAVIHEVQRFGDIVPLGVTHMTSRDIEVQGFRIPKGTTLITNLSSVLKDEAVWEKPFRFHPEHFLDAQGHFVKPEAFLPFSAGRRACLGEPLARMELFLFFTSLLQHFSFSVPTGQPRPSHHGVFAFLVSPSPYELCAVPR
Sequence of Cytochrome P450 2C9 (Homo sapiens) (P11712 whole entry, looked up): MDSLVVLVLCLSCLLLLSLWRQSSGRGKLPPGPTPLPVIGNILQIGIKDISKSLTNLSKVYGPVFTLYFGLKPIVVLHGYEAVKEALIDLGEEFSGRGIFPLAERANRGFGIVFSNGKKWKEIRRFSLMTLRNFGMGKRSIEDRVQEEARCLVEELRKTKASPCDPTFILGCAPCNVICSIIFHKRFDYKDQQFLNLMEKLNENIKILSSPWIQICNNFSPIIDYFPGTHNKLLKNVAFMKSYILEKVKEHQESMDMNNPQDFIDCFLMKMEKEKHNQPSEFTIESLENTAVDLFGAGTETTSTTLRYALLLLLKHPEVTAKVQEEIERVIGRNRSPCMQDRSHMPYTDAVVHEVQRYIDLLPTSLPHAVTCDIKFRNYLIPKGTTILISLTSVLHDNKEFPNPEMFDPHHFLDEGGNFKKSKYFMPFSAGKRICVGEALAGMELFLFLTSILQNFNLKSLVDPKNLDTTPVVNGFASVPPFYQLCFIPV
Sequence of Cytochrome P450 3A4 (Homo sapiens) (P08684 whole entry, looked up, canonical isoform): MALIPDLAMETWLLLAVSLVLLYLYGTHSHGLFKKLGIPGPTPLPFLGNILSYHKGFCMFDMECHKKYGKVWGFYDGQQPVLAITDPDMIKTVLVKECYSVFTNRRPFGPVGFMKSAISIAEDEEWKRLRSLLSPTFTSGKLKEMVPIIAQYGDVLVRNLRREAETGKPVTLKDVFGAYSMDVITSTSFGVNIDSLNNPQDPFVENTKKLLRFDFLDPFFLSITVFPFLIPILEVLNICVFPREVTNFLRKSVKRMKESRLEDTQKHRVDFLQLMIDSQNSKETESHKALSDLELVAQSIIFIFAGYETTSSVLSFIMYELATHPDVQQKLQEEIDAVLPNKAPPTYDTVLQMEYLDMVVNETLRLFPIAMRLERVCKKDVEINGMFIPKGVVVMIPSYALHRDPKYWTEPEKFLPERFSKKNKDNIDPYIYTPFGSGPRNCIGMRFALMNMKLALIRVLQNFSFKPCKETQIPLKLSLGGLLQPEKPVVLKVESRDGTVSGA
Sequence of Cytochrome P450 2C19 (Homo sapiens) (P33261 whole entry, looked up): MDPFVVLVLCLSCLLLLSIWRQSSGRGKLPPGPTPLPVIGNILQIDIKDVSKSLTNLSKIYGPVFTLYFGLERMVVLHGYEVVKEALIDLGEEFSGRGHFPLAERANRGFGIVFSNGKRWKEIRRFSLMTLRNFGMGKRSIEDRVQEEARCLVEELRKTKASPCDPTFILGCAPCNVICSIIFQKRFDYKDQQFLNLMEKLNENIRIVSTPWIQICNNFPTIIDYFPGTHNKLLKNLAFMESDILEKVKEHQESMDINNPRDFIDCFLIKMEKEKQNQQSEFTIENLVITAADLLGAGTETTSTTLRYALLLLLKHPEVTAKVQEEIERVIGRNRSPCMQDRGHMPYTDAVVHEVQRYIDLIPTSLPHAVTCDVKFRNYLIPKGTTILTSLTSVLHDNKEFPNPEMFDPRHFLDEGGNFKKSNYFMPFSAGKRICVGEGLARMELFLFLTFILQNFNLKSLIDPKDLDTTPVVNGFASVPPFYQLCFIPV

CC(C[N+](C)(C)C)OC(N)=O (stereo not given)
Potency [1]: inactive
Potency [2]: inactive
Potency [3]: inactive
Potency [4]: inactive

Nc1nc2c(ncn2COCCO)c(=O)[nH]1
Potency [1]: inactive
Potency [2]: 23.5 µM (active)
Potency [5]: inactive
Potency [6]: inactive

Cc1cccc(-c2[nH]c(C(C)(C)C)nc2-c2ccc3nccnc3c2)n1
Potency [1]: 2.09 µM (active)
Potency [2]: 7.43 µM (active)
Potency [5]: inactive

Cn1c(=O)c(F)c(Nc2ccc(I)cc2F)c2c(=O)n(C[C@@H](O)CO)cnc21
Potency [1]: 9.35 µM (active)

C[C@]12CC[C@H](O)CC1=CC[C@@H]1[C@H]2CC[C@]2(C)C(c3cccnc3)=CC[C@H]12
Potency [1]: inactive
Potency [2]: inactive
Potency [3]: inactive
Potency [5]: inactive

CCOc1cc(N2CCC(O)CC2)ccc1Nc1ncc2c(n1)N(C)c1ccccc1C(=O)N2C
Potency [1]: 3.72 µM (active)
Potency [2]: 14.8 µM (active)
Potency [3]: 20900 nM (active)
Potency [5]: 13.2 µM (active)
Potency [6]: 3.32 µM (active)

CCN(CC)CCCC(C)Nc1ccnc2cc(Cl)ccc12 (stereo not given)
Potency [1]: inactive
Potency [2]: 10.5 µM (active)
Potency [3]: inactive
Potency [5]: inactive

COc1cccc2cc(-c3nc(C4CCC(C(=O)O)CC4)n4ncnc(N)c34)[nH]c12 (stereo not given)
Potency [1]: 0.372 µM (active)
Potency [2]: 1.87 µM (active)
Potency [3]: 590 nM (active)
Potency [5]: 2.96 µM (active)
Potency [6]: 0.132 µM (active)
Potency [4]: 1.48 µM (active)

O=c1ncn2nc(Sc3ccc(F)cc3F)ccc2c1-c1c(Cl)cccc1Cl
Potency [1]: 3.72 µM (active)
Potency [2]: 13.2 µM (active)
Potency [3]: inactive
Potency [4]: inactive

CCCCNc1cc(C(=O)O)cc(S(N)(=O)=O)c1Oc1ccccc1
Potency [1]: inactive
Potency [2]: inactive
Potency [3]: inactive
Potency [5]: inactive

O=C(NOC[C@H](O)CO)c1ccc(F)c(F)c1Nc1ccc(I)cc1F
Potency [1]: 0.0662 µM (active)
Potency [2]: inactive
Potency [3]: 29.6 nM (active)
Potency [6]: inactive

O=C(c1cc(Cc2n[nH]c(=O)c3ccccc23)ccc1F)N1CCN(C(=O)C2CC2)CC1
Potency [1]: 18.7 µM (active)
Potency [2]: 11.8 µM (active)
Potency [3]: inactive
Potency [5]: inactive

COCCNCCCn1c(C(=O)CF)c(-c2ccc(C)cc2)c2c(N)ncnc21
Potency [1]: 14.8 µM (active)
Potency [2]: 10.5 µM (active)
Potency [5]: inactive

Cc1oncc1C(=O)Nc1ccc(C(F)(F)F)cc1
Potency [1]: inactive
Potency [2]: inactive
Potency [5]: inactive

CN(C(=O)c1ccc(F)cc1C(F)(F)F)C1CCN(c2nnc(-c3ccnn3C)c3ccccc23)CC1
Potency [1]: 18.7 µM (active)

O=C(O)CCc1ccc(NCc2cccc(Oc3ccccc3)c2)cc1
Potency [1]: inactive
Potency [2]: inactive
Potency [3]: inactive
Potency [5]: inactive
Potency [6]: inactive

COc1ccc(COc2cc3oc(=O)c4cc(C(C)O)ccc4c3cc2OC)cc1 (stereo not given)
Potency [1]: 14.8 µM (active)

CCN(c1ccccc1)c1cc(NC)[n+](C)c(C)n1
Potency [1]: inactive
Potency [2]: inactive
Potency [3]: inactive
Potency [5]: inactive
Potency [6]: inactive

Nc1ncnc2nc(-c3ccc(N4CCOCC4)nc3)cc(-c3cccc(Br)c3)c12
Potency [1]: 18.7 µM (active)

O=C(O)[C@@H](c1ccc(OCc2ccc3ccccc3n2)cc1)C1CCCC1
Potency [1]: inactive
Potency [2]: inactive
Potency [5]: inactive

OCCC#Cc1nc(-c2ccc(F)cc2)c(-c2ccncc2)n1CCCc1ccccc1
Potency [1]: 20.9 µM (active)
Potency [2]: 23.5 µM (active)

O=C1CCC(N2C(=O)c3ccccc3C2=O)C(=O)N1 (stereo not given)
Potency [1]: inactive
Potency [2]: inactive
Potency [5]: inactive

Cc1c(C)c2c(c(C)c1O)CCC(C)(COc1ccc(CC3SC(=O)NC3=O)cc1)O2 (stereo not given)
Potency [1]: 20.9 µM (active)
Potency [2]: 20.9 µM (active)
Potency [3]: inactive
Potency [5]: inactive
Potency [4]: inactive

NS(=O)(=O)c1cc2c(cc1Cl)NC=NS2(=O)=O
Potency [1]: inactive
Potency [2]: inactive
Potency [3]: inactive
Potency [5]: inactive
Potency [4]: inactive

NC(=O)c1cnccn1
outcome [7]: inactive
outcome [8]: inactive
outcome [9]: inactive
outcome [10]: inactive

CCC(=O)N[C@H]1CC[C@H](C(=O)N(C)c2ccc(-c3nc4ccccc4o3)cc2)C1
Potency [1]: 13.2 µM (active)
Potency [5]: inactive
Potency [4]: 14.8 µM (active)

CC(C)(C)NCC(O)c1ccc(O)c(CO)c1 (stereo not given)
Potency [2]: inactive
Potency [3]: inactive
Potency [5]: inactive

CCOc1ccn(-c2ccc(F)cc2)c(=O)c1C(=O)Nc1ccc(Oc2ccnc(N)c2Cl)c(F)c1
Potency [1]: 13.2 µM (active)
Potency [5]: inactive

CC(c1cc2ccccc2s1)N(O)C(N)=O (stereo not given)
Potency [2]: inactive
Potency [3]: inactive
Potency [5]: inactive
Potency [6]: inactive

CCc1cc(Nc2nccc(-c3c(-c4ccc(OC)c(C(=O)Nc5c(F)cccc5F)c4)nc4ccccn34)n2)c(OC)cc1N1CCC(N2CCN(S(C)(=O)=O)CC2)CC1
Potency [2]: inactive

NC(=O)c1ccc(I)c([N+](=O)[O-])c1
Potency [1]: 20.9 µM (active)
Potency [5]: inactive
Potency [6]: inactive
Potency [4]: inactive
